miR-21 act = qHTS Assay for Modulators of miRNAs and/orActivators of miR-21; 340,000 tested, under 10 active; Potency, µM (series often up to 38.3 µM), without a hit: top-dose activity change, positive = activation, usual class: activators; AID 2288, 2010; HeLa miR-21 FLuc reporter, luciferase, 48 h;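 note: % of control where 0% means no effect; miR-21 action dims this reporter so a rising signal means less miR-21 action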
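HeLa cells stably expressing CMV-driven firefly luciferase with a downstream miR-21 binding sequence, endogenously expressing miR-21, were treated with titrations (up to about 40uM final) for 48 hours at 37 degree Celsius. Luciferase luminescence was read after lysis.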
ClpP mod = qHTS Assay for Activators of ClpP. ATP-dependent Clp protease proteolytic subunit (Bacillus subtilis (strain 168)), P80244. purified B. subtilis ClpP, FRET peptide cleavage, 20 min. Potency, µM (titrated, usually from 57.5 µM), for the others: at the highest dose activity change, negative = active. 1.9% of 340,000 active. AID 651965, 2013; active = well fitted falling curve with a large enough effect; inconclusive = small, poorly fitted or top-dose-only effect; inactive = no such curve, though single readings can be large or run the other way; note: potency is the fitted concentration of half-maximal effect; the source files actives as falling curves though it sought activators and does not explain the sign; nearly all actives have a fitted effect of over 65% in size
Target sequence (P80244 whole entry, looked up): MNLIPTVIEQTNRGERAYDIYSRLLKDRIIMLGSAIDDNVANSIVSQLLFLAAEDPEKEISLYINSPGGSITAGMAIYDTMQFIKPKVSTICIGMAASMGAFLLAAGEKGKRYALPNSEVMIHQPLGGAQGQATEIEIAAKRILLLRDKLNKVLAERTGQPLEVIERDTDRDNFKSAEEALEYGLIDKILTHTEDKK
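Purified B. subtilis ClpP, 10 microg/mL final in Tris/HCl pH8 with KCl, BSA, glycerol and Tween-20, cleaved an Abz/nitrotyrosine-quenched decapeptide. Fluorescence (ex 320, em 430) was read at 0 and 20 min at room temperature. Delta was normalized to 5.8 microM ADEP and DMSO/no-enzyme controls.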
Nrf2 block = Nrf2 qHTS screen for inhibitors. 2.1% of 360,000 active. A549 ARE-Fluc reporter, luciferase luminescence, 18-24 h. Potency, µM (doses to about 46 µM), for the others: at the top dose activity change, negative = inhibition, actives largely listed as inhibitors; note: potency is the fitted concentration of half-maximal effect; % is set by controls: 0 for no effect and ±100 for the full control effect; nearly all actives have a fitted effect of over 60% in size
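Reporter: ARE-Fluc in A549. Exposure: 18-24 h, 37 °C, 5% CO2, 5% FBS OPTI-MEM. Readouts: fluorescent cytotoxicity (CellTiter-Fluor), then luminescent Nrf2 signal after BugLite.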
TCR activator = Activators of T cell receptors: qHTS campaign. primary human leukocytes, anti-CD3, IL-2 HTRF, 48 h. 330,000 tested, under 10 active. Potency, µM (doses to about 9.22 µM), inactives show at the top dose activation of IL-2 secretion, most hits filed as activators; note: % of control where 0% means no effect
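Activity was scored as IL-2 release from primary human leukocytes given only a TCR signal (a-CD3 beads) plus compound for 48 hr. Detection used a two-antibody HTRF format read at 665nm.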
Nrf2 activator = qHTS of Nrf2 Activators. AREc32 ARE-luciferase reporter (MCF7-derived line), luminescence, 24 h. Potency, µM (highest dose often 46.1 µM), inactives show at the highest dose activation, hits mostly activators. 0.31% of 410,000 active; note: potency is the fitted concentration of half-maximal effect; % of control where 0% means no effect; nearly all actives have a fitted effect of over 65% in size
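Luciferase luminescence (Steady-Glo, 30 min at room temperature) served as the read-out of ARE activation in AREc32 cells treated with compounds for 24 hr at 37 deg C.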
A549 tox = Nrf2 qHTS screen for inhibitors: counterscreen for cytotoxicity | A549 ARE-Fluc cells, CellTiter-Fluor viability, 18-24 h | Potency, µM (doses to about 46 µM), inactives show at the top dose activity change, negative = cytotoxicity, actives largely listed as inhibitors | 0.16% of 390,000 active | AID 504648, 2011; note: potency is the fitted concentration of half-maximal effect; % is set by controls: 0 for no effect and ±100 for the full control effect
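Cytotoxicity counterscreen: CellTiter-Fluor fluorescence was measured in A549 ARE_Fluc cells after 18-24 h of compound exposure in a concentration series. The subsequent BugLite luminescent read reports ARE-luciferase activity.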
An asterisk follows results filed as active; ? = inconclusive; . = no result shown; [ ] = remark or other dose. The list is not random: actives were taken first. Their share in the collection is about 3.7%. Unless noted, calls come from the whole dose curve; as a rule, active = well fitted curve in the direction sought with a large enough effect; inconclusive = small, poorly fitted or top-dose-only effect, or another doubt; inactive = no such curve, though single readings can be large; an effect the other way counts as inactive or inconclusive.

SMILES	miR-21 act	ClpP mod	Nrf2 block	TCR activator	Nrf2 activator	A549 tox
CC(=O)c1cn(CC(=O)Nc2c(C)cccc2C)c2ccccc12	15%	0%	9.2µM*	-10%	-1%	-11%
COc1ccc(C2CC(c3cccs3)=NN2C(=O)CSc2nc3ccccc3o2)cc1 (stereo unspecified)	-2%	32µM*	-23%	-11%	1%	0%
Cc1onc(-c2ccccc2Cl)c1C(=O)NCc1nc(-c2ccc(C(F)(F)F)cc2)no1	18%	.	26µM*	-3%	2%	0%
O=C(OCc1ccccc1Cl)c1ccc(-c2nnn(Cc3ccccc3Cl)n2)cc1	-4%	0%	-7%	.	-2%	-5%
Cn1cc(-c2nnc(-c3ccccc3)o2)c2ccccc21	-39%	14µM*	?	7%	12%	-5%
COc1ccc(-n2nnnc2SCC(=O)NC2CC2)cc1	.	0%	7%	3%	0%	0%
Cc1cccc(NC2=CC(=O)OC(C)C2)c1 (stereo unspecified)	1%	28µM*	4%	-4%	0%	-4%
O=C(Nc1nc(-c2ccc3c(c2)OCCO3)cs1)c1ccc(S(=O)(=O)N2CCCCC2)cc1	30%	-6%	?	-1%	0%	-10%
Cn1c(=O)n(C)c2cc(S(=O)(=O)Nc3ccccc3)ccc21	-3%	.	23µM*	-2%	5%	-7%
Cc1ncc(CO)c(/C=N/NC(=S)Nc2ccc(F)cc2)c1O	26%	-13%	?	3%[46.1 µM]	-1%	-4%
Cc1ccc(C(=O)N/N=C/c2ccc(-c3ccc(Br)cc3[N+](=O)[O-])o2)o1	-9%	-2%	?	.	7.9µM*	-11%
CC(C)Cn1cnc2c(c(-c3ccccc3)c(-c3ccccc3)n2Cc2ccco2)c1=N	?	-3%	-20%	3%	3%	23µM*
CC(C)COc1ccc(C(=O)NCC2(N3CCN(C)CC3)CCCCC2)cc1	-16%	-4%	18%	.	5%	-24%
CCCCCn1c(=NC(=O)c2ccco2)c(C(=O)OCC)cc2c(=O)n3ccccc3nc21	5%	16µM*	?	-1%	0%	-11%
Cc1cc(Br)ccc1OCC(=O)N(Cc1nc(-c2ccccc2)no1)C(C)C	0%	-1%	18µM*	3%	1%	-2%
CCc1ccc2ncc(S(=O)(=O)c3ccc(C)c(C)c3)c(N3CCCC3)c2c1	-1%	-12%	23µM*	-10%[46.1 µM]	6%	-11%
Cc1ccc([N+](=O)[O-])c(C(=O)N/N=C/c2cccs2)c1	-16%	-1%	9.2µM*	7%	0%	-3%
COC(=O)c1cc(OC)c(OC)cc1NC(=O)Nc1ccc(OC)cc1	-2%	25µM*	.	2%	0%	-3%
CCN(c1ccc(F)cc1)S(=O)(=O)c1ccc2[nH]cc(C(=O)NCCCN3CCOCC3)c(=O)c2c1	7%	-29%	10%	4%	-1%	0%
COc1cc2[nH]c(=O)n(Cc3ccc(C(=O)N4CCN(c5cc(Cl)ccc5C)CC4)cc3)c(=O)c2cc1OC	12%	-8%	-16%[9.27 µM]	.	0%	8%
Cc1ccc(-n2nnnc2SCC(=O)N2CCc3ccccc3C2)c(C)c1	-5%	-2%	16µM*	.	0%	-8%
COc1ccccc1N1CCN(CC(=O)Nc2nccs2)CC1	-4%	0%	-3%	-10%	-1%	-4%
CCCCOc1cccc(C(=O)N(Cc2ccc(Cl)cc2)C2CCS(=O)(=O)C2)c1 (stereo unspecified)	25%	-6%	-5%	.	4%	-8%
COCCNC(=S)N(CCc1c(C)[nH]c2ccc(C)cc12)Cc1cc(OC)c(OC)c(OC)c1	11%	-4%	-9%	-17%	7%	-17%
